# PubChem BioAssay (NCATS)
# Values joined by “and” are separate entries in the source; they are usually repeats but may differ in a detail not shown here. Equal values may be shown once. Results filed as inconclusive are left out. Values without a mark were called inactive. Active and inactive are the calls of the source. Calls follow the shape of the dose curve; as a rule, active = well fitted inhibition curve with a large enough effect; inconclusive = small, poorly fitted or top-dose-only effect; inactive = flat fitted curve, though single readings scatter.
# Legend:
# CRL-7250 = normal cell line; test: Cytotoxic Profiling of Annotated Libraries Using Quantitative High-Throughput Screening (AID 1296008); settings: Five cell lines viability, CellTiter-Glo ATP luminescence, 48-72 h; max response: hits give low values; also: potency is read from the fitted curve at half-maximal effect; as to max response: % is scaled to controls: 0 for no effect and ±100 for the full control effect
# How it was run: (§1)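 Cells exposed to compounds for 48 or 72 hr at 37 degrees Celsius. Viability read as ATP-coupled luminescence with CellTiter-Glo after 10 min at room temperature.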
# HaCat [1] = test: as above; settings: Five cell lines viability, CellTiter-Glo ATP luminescence, 48-72 h; max response: hits give low values
# How it was run: as §1
# KB-3-1 = test: as above; settings: Five cell lines viability, CellTiter-Glo ATP luminescence, 48-72 h; max response: hits give low values
# How it was run: as §1
# NIH3T3 = test: as above; settings: Five cell lines viability, CellTiter-Glo ATP luminescence, 48-72 h; max response: hits give low values
# How it was run: as §1
# HACAT [2] = test: qHTS assay to identify novel small-molecules to repurpose for Merkel cell carcinoma treatment (AID 1296009); settings: MCC and control cell lines, CellTiter-Glo viability, 72 h; at 44.8 µM (top of the series) unless noted
# How it was run: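 Cells were treated for 72 hr at 37 degree celsius with compounds in 8- or 11-point dose response. Viability was read by CellTiter-Glo luminescence, normalized to no-cell (cytotoxicity) and DMSO controls.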
# HEK293 = test: Cytotoxic Profiling of Annotated Libraries Using Quantitative High-Throughput Screening (AID 1296008); settings: Five cell lines viability, CellTiter-Glo ATP luminescence, 48-72 h; max response: hits give low values; also: potency is read from the fitted curve at half-maximal effect; as to max response: % is scaled to controls: 0 for no effect and ±100 for the full control effect
# How it was run: as §1
# TAB113 = test: qHTS profiling for inhibitors of Plasmodium falciparum proliferation (AID 504749); also: potency is read from the fitted curve at half-maximal effect; settings: P. falciparum in erythrocytes, SYBR Green DNA, 72 h; series mostly up to 28.7 µM
# How it was run: (§2)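 P. falciparum-infected erythrocytes (0.3% parasitemia, 2.5% hematocrit) incubated with compound 72 h at 37 C, 5% CO2. Parasite DNA detected by SYBR Green after lysis, overnight at room temperature; normalised to 0.29 uM artemisinin and DMSO.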
# TAB165 = test: as above; settings: P. falciparum in erythrocytes, SYBR Green DNA, 72 h; series mostly up to 28.7 µM
# How it was run: as §2
# W2 = test: as above; settings: P. falciparum in erythrocytes, SYBR Green DNA, 72 h; series mostly up to 28.7 µM
# How it was run: as §2
# Also: nearly all actives have a fitted effect of over 60% in size.
smiles,measurement,setting,value
CCc1cc(Cl)c(OC)c(C(=O)NC[C@@H]2CCCN2CC)c1O,max response,CRL-7250,3.41%
same,outcome,HaCat [1],inactive
same,max response,KB-3-1,-11.4% and -0.677% and -21.5%
same,max response,NIH3T3,4.04%
same,outcome,HACAT [2],inactive
C[C@H]1[C@H]2CC[C@H]3[C@@H]4CC=C5C[C@@H](N(C)C)CC[C@]5(C)[C@H]4CC[C@]23CN1C,max response,CRL-7250,-17.6%
same,outcome,HaCat [1],inactive
same,max response,KB-3-1,3.38%
same,max response,NIH3T3,0.439%
same,outcome,HACAT [2],inactive
CCOC(=O)[C@H](CCc1ccccc1)N[C@@H](C)C(=O)N1[C@H](C(=O)O)C[C@@H]2CCC[C@@H]21,max response,HEK293,1.35%
same,outcome,HaCat [1],inactive
same,max response,KB-3-1,3.06%
same,max response,NIH3T3,0.794%
same,outcome,HACAT [2],inactive
CCC(C(=O)OCCOCCN(CC)CC)c1ccccc1 (stereo not drawn),Potency,TAB113,inactive
same,Potency,TAB165,inactive
same,Potency,W2,12 µM (active)
same,max response,HEK293,-19.3%
same,outcome,HaCat [1],inactive
same,max response,KB-3-1,16.3%
same,outcome,NIH3T3,inactive
same,outcome,HACAT [2],inactive
CC(C)[C@@H]1CC[C@@H](C)CC1=O,max response,HEK293,-11.3%
same,outcome,HaCat [1],inactive
same,max response,KB-3-1,-7.81%
same,max response,NIH3T3,4.81%
same,outcome,HACAT [2],inactive
O=C(Nc1cccc(C2=NCCN2)c1)Nc1cccc(C2=NCCN2)c1,Potency,TAB113,7.94 µM (active)
same,Potency,TAB165,2.51 µM (active)
same,Potency,W2,1.69 µM (active)
same,outcome,CRL-7250,inactive
same,max response,HaCat [1],-0.992%
same,max response,KB-3-1,-7.99%
same,max response,NIH3T3,1.41%
NC1CCN(c2nc3c(cc2F)c(=O)c(C(=O)O)cn3-c2ccc(F)cc2F)C1 (stereo not drawn),Potency,W2,5.36 µM (active)
same,outcome,CRL-7250,inactive
same,outcome,HaCat [1],inactive
same,max response,KB-3-1,1.57%
same,outcome,NIH3T3,inactive
same,outcome,HACAT [2],inactive
CN1CCN(c2cc3c(cc2F)c(=O)c(C(=O)O)cn3-c2ccc(F)cc2)CC1,Potency,TAB113,inactive
same,Potency,TAB165,inactive
same,Potency,W2,12 µM (active)
same,max response,CRL-7250,-1.2%
same,max response,HaCat [1],2%
same,max response,KB-3-1,-5.32%
same,max response,NIH3T3,-2.14%
CC(C)(C)NC[C@H](O)COc1cccc2c1CCCC2=O,Potency,TAB113,inactive
same,Potency,TAB165,inactive
same,max response,CRL-7250,-0.218%
same,max response,HaCat [1],-26.5%
same,max response,KB-3-1,-2.09%
same,max response,NIH3T3,-0.923%
CN(CCCN1c2ccccc2CCc2ccccc21)CC(=O)c1ccc(Cl)cc1,Potency,TAB113,10 µM (active)
same,Potency,TAB165,8.91 µM (active)
same,Potency,W2,3.38 µM (active)
same,max response,CRL-7250,-9.87%
same,max response,HaCat [1],-17.1%
same,max response,NIH3T3,3.31%
CCOc1cc(OCC)c(C(=O)CCC(=O)O)cc1OCC,Potency,TAB113,inactive
same,Potency,TAB165,inactive
same,Potency,W2,inactive
same,max response,HEK293,-0.0497%
same,outcome,HaCat [1],inactive
same,max response,KB-3-1,-0.0013%
same,outcome,NIH3T3,inactive
same,outcome,HACAT [2],inactive
CCOC(=O)C(C#N)=C(c1ccccc1)c1ccccc1,Potency,TAB113,inactive
same,Potency,TAB165,inactive
same,Potency,W2,inactive
same,max response,CRL-7250,-5.66%
same,max response,HaCat [1],-20.2%
same,max response,KB-3-1,1.81%
same,max response,NIH3T3,3.96%
CC(C)CCCC(C)N (stereo not drawn),Potency,TAB113,inactive
same,Potency,TAB165,inactive
same,Potency,W2,inactive
same,Potency,CRL-7250,33.5 µM (active)
same,max response,HaCat [1],-0.769%
same,max response,KB-3-1,22%
same,outcome,NIH3T3,inactive
COc1ccc(-c2cc(C(F)F)nn2-c2ccc(S(N)(=O)=O)cc2)cc1F,Potency,TAB113,inactive
same,Potency,TAB165,inactive
same,Potency,W2,inactive
same,max response,CRL-7250,2.74%
same,max response,HaCat [1],-0.189%
same,max response,KB-3-1,15.2%
same,max response,NIH3T3,1.89%
CCN1CCCC(OC(=O)C(c2ccccc2)c2ccccc2)C1 (stereo not drawn),outcome,CRL-7250,inactive
same,max response,HaCat [1],-8.51%
same,max response,NIH3T3,2.04%
COc1cc(C(=O)NCc2ccc(OCCN(C)C)cc2)cc(OC)c1OC,Potency,TAB113,inactive
same,Potency,TAB165,inactive
same,Potency,W2,inactive
same,max response,CRL-7250,-8.61%
same,max response,HaCat [1],4.17%
same,max response,KB-3-1,-11.1%
same,max response,NIH3T3,-0.23%
C[N+]1(CC2COC(c3ccccc3)(C3CCCCC3)O2)CCCCC1 (stereo not drawn),Potency,TAB113,5.01 µM (active)
same,Potency,TAB165,5.01 µM (active)
same,Potency,W2,5.36 µM (active)
same,max response,CRL-7250,-1.29%
same,max response,HaCat [1],3.15%
same,max response,KB-3-1,-6.02%
same,max response,NIH3T3,-8.34%
CN1CCN(C2=Nc3cc(F)ccc3Cc3ccccc32)CC1,Potency,TAB113,inactive
same,Potency,W2,7.57 µM (active)
same,max response,CRL-7250,-25%
same,max response,HaCat [1],-42.8%
same,max response,KB-3-1,0.909%
same,max response,NIH3T3,-19.6%
CC(C)(Cc1c[nH]c2ccccc12)NCC(O)COc1ccccc1C#N (stereo not drawn),Potency,TAB165,12.6 µM (active)
same,Potency,W2,3.79 µM (active)
same,max response,CRL-7250,-4.9%
same,max response,HaCat [1],-15.6%
same,max response,KB-3-1,19.5%
same,max response,NIH3T3,-8.73%
